Among the data in ChEMBL document CHEMBL1157539, “Thousands of chemical starting points for antimalarial lead identification” (Nature, 2010) are Inhibition values, retold here.

What all share (type): functional
Assay [1] relates to Plasmodium falciparum. The experiment in a line: GSK_TCMDC: Inhibition of Plasmodium falciparum 3D7 in whole red blood cells, using parasite LDH activity as an index of growth. Test compounds present at 2uM.
Assay [2] deals with Plasmodium falciparum. Description: GSK_TCMDC: Inhibition of Plasmodium falciparum Dd2 in whole red blood cells, using parasite LDH activity as an index of growth. Test compounds present at 2uM.
The subject of the next assay is HepG2. The experiment in a line: GSK_TCMDC: Percent inhibition of human HepG2 cell line. Test compounds present at 10uM.

What is called Inhibition is how much of the control response was suppressed. Higher therefore signals strong suppression. On to `CCC(NC[C@@H](O)[C@H](Cc1ccccc1)NC(=O)c1cc(C2CCCC2)cc(N2CCCC2=O)c1)c1cccc(Cl)c1.Cl` (stereo partly drawn), for which the Inhibition in the assay on Plasmodium falciparum [1] came to 100%; in the assay on Plasmodium falciparum [2] it was 97%; with HepG2, 7%.

Turning to `COc1cccc2cc(C(=O)N[C@@H](CC(C)C)C(=O)NC(/C=N/NC(=O)c3ccccc3)CCc3ccccc3)oc12` (stereo partly drawn), the Inhibition in the assay on Plasmodium falciparum [1] came to 88%; with Plasmodium falciparum [2] it was 73%; in the assay with HepG2, 8%.

In the case of `Cc1cccc(-c2nc(Nc3ccncc3)c3cc(N(C)C)ccc3n2)n1`, the Inhibition in the assay on Plasmodium falciparum [1] turned out to be 98%; in the assay on Plasmodium falciparum [2], 63%; in the assay with HepG2 it was 5%.

For `COc1cc(NC(=O)N2CCOC(CCN3CCC4(CCc5ccccc54)CC3)(c3ccc(Cl)c(Cl)c3)C2)cc(OC)c1` (stereo not drawn), the values for the Inhibition in the assay on Plasmodium falciparum [1], in the assay on Plasmodium falciparum [2] and in the assay on HepG2 were 87%, 50% and 29%, respectively.

On to `O=C(NCCN1CCCc2ccccc21)C1CCN(c2nc(-c3ccc(Cl)cc3)no2)CC1`, for which the Inhibition with Plasmodium falciparum [1] was 86%; in the assay on Plasmodium falciparum [2], 62%; with HepG2, 11%.

Take `Cl.O=C(Nc1ccncc1)Nc1ccc2c(c1)CCN(C1CCC1)CC2`: the Inhibition in the assay with Plasmodium falciparum [1] is 87%; in the assay with Plasmodium falciparum [2], 4%; in the assay with HepG2 it was 0%.

For the compound `CCN(CC)C(=O)C(=O)c1c[nH]c2ccc(Cl)cc12`, the Inhibition in the assay on Plasmodium falciparum [1] worked out at 96%; in the assay with Plasmodium falciparum [2] it was 96%; in the assay with HepG2, 1%.

For the compound `COc1ccc(NC(=O)Nc2cccc(-c3ccc(-c4nc5cc(C(F)(F)F)ccc5[nH]4)cc3)c2)cc1`, the Inhibition in the assay with Plasmodium falciparum [1] came out at 100%; in the assay with Plasmodium falciparum [2] it was 29%; in the assay on HepG2, 46%.

On to `Nc1cc(/C=C/c2ccc([N+](=O)[O-])s2)nc2ccccc12`, for which the Inhibition in the assay on Plasmodium falciparum [1] is 98%; with Plasmodium falciparum [2], 48%; in the assay with HepG2, 89%.

Regarding `O=c1cc(-c2ccc3ccccc3c2)[nH]c2ccccc12`, the results for the Inhibition with Plasmodium falciparum [1], in the assay with Plasmodium falciparum [2] and in the assay with HepG2 were 81%, 44% and 25%, respectively.

For `Fc1cccc(CNc2ncc(-c3ccsc3)c(-c3nccs3)n2)c1`, the figures for the Inhibition in the assay on Plasmodium falciparum [1], in the assay with Plasmodium falciparum [2] and with HepG2 were 91%, 85% and 15%, respectively.
